Laboratory results reported in PubChem BioAssay AID485317 (Broad Institute, 2010).
Hit rate of the full screen: of about 290,000 compounds, about 11,000 (3.8%) were called active. The full list was thinned out, with actives kept by preference. A number with no mark means an inactive call.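 The calls were made as follows: active = mean replicate inhibition above about 79%, with every replicate also reaching it (limit read from the data); inconclusive = only one of the two criteria met; inactive = mean below limit and not every replicate reaching it.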

molecular target: FAD-linked sulfhydryl oxidase ALR (Homo sapiens) (UniProt P55789); assay: inhibitors of human ALR sulfhydryl oxidase, primary screen, biochemical, H2O2 detection, HRP-luminol luminescence, single point (AID 485317); conditions: purified ALR, DTT oxidation, stronger effect = higher value, concentration not given here
Sequence (P55789 whole entry, looked up): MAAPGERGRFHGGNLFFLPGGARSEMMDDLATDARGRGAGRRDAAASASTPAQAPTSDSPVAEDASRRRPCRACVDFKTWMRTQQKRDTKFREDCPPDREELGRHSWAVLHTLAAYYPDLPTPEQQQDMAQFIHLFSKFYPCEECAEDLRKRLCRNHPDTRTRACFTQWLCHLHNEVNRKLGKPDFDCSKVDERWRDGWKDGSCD

Question: `COc1cc(OC)nc(NC(=O)CCl)n1` was tested. Which inhibition did it give?
Answer: Its inhibition is 6.07%.

Question: For `CN(C)CC(O)COc1ccc(C(C)(C)c2ccc(OCC(O)CN(C)C)cc2)cc1` (configuration not stated), which inhibition is on record?
Answer: The inhibition was -9.59%.

Question: For `O=C(NCc1ccco1)c1ccc([N+](=O)[O-])cc1Cl`, which inhibition is on record?
Answer: The inhibition was -19%.

Question: For `Cc1cc(NC(=O)CSc2nc(C(C)C)nc3sc4c(c23)CCC(C)C4)no1` (configuration not stated), which inhibition is on record?
Answer: The inhibition was -10.2%.

Question: How did the inhibition turn out when `Cc1cccc(-n2cnc(C(=O)NNC(=S)Nc3ccccc3)c2)n1` was run?
Answer: The inhibition was 47.8%.

Question: With `Cc1ccc(S(=O)(=O)NCCC(=O)OCC(=O)N(C)c2ccccc2)cc1` as the compound, how does the inhibition read?
Answer: Its inhibition is -0.745%.

Question: How did the inhibition turn out when `O=C(NNc1cc(Cl)cc(Cl)c1)c1c(F)cccc1Cl` was run?
Answer: The inhibition was 3.41%.

Question: How did the inhibition turn out when `CCOC(=O)C1CCN(C(=O)CN2C(=O)NC(C)(c3ccc4cc(OC)ccc4c3)C2=O)CC1` (configuration not stated) was run?
Answer: The inhibition was -7.42%.

Question: `COc1ccc(C(=O)NCC(=O)N/N=C/c2ccc([N+](=O)[O-])s2)cc1OC` was tested. Which inhibition did it give?
Answer: Its inhibition is -29.5%.

Question: With `O=C(Nc1ccc(N2CCOCC2)cc1)c1cccc(S(=O)(=O)N2CCOCC2)c1` as the compound, how does the inhibition read?
Answer: Its inhibition is 13.1%.

Question: Which inhibition does the source give for `O=C1N[C@H](Cc2ccccc2)C(=O)N[C@H]1Cc1cn(S(=O)(=O)c2ccccc2)c2ccccc12` here?
Answer: Its inhibition is -2.64%.

Question: How did the inhibition turn out when `O=C(NC1CCCCCC1)C1CCN(C(=O)c2ccc(Cl)cc2)CC1` was run?
Answer: The inhibition was 0.152%.

Question: Which inhibition does the source give for `CCOc1ccc(-n2c(SCC(=O)OC)nc3sc4c(c3c2=O)CCN(C)C4)cc1` here?
Answer: The inhibition was 99.2% (active).

Question: How did the inhibition turn out when `O=C(Nc1ccccc1N1CCCC1)c1ccc(F)c(S(=O)(=O)N2CCOCC2)c1` was run?
Answer: The inhibition was 43.8%.

Question: With `O=C(Nn1cnnc1)c1ccc([N+](=O)[O-])cc1` as the compound, how does the inhibition read?
Answer: The inhibition was -3.87%.

Question: How did the inhibition turn out when `CC(CC(=O)N1CCN(c2ccccc2)CC1)c1ccccc1` (configuration not stated) was run?
Answer: The inhibition was 98.4% (active).

Question: With `OCCNc1nc(Nc2ccc(Cl)c(Cl)c2)nc2ccccc12` as the compound, how does the inhibition read?
Answer: Its inhibition is 19.6%.

Question: For `O=C1C=C(c2ccnc3cc(Cl)ccc23)C[C@@H](c2ccc3c(c2)OCO3)C1`, which inhibition is on record?
Answer: The inhibition was -0.313%.

Question: For `CC1CCCCC1NC(=O)COc1ccc(C#N)cc1` (configuration not stated), which inhibition is on record?
Answer: The inhibition was 0.208%.

Question: `Cn1c2ccccc2c(=O)c2c(=O)n(Cc3ccco3)c(COc3ccccc3)nc21` was tested. Which inhibition did it give?
Answer: The inhibition was 96.8% (active).

Question: For `CC(C)(C)OC(=O)C[C@@H]1C/C=C\C[C@@H](CC(=O)N(CCO)Cc2ccccc2)C(=O)N[C@H](Cc2ccccc2)COC1=O`, which inhibition is on record?
Answer: The inhibition was -5.13%.

Question: `CC(C)(C)C(=O)OCc1nc(-c2ccc(O)c(O)c2)cs1` was tested. Which inhibition did it give?
Answer: The inhibition was 99.4% (active).

Question: For `Cc1ccc(NC(=O)C(C)OC(=O)Cc2c[nH]c3ccccc23)cc1S(=O)(=O)N1CCOCC1` (configuration not stated), which inhibition is on record?
Answer: The inhibition was -3.03%.

Question: Which inhibition does the source give for `CC(C)C(NC(=O)c1c(F)cccc1F)C(=O)NNC(=O)c1ccccc1` (configuration not stated) here?
Answer: Its inhibition is -7.7%.

Question: `COc1ccc(N2CCN(CCNC(=O)CCN3C(=O)COc4ccccc43)CC2)cc1` was tested. Which inhibition did it give?
Answer: The inhibition was 80.3% (active).

Question: How did the inhibition turn out when `O=C(NN=C1CCC(=NNC(=O)c2cccnc2)CC1)c1cccnc1` was run?
Answer: Its inhibition is 99.1% (active).

Question: How did the inhibition turn out when `O=C(O)c1cc(S(=O)(=O)Nc2ccc3cn[nH]c3c2)ccc1Br` was run?
Answer: The inhibition was 42.7%.

Question: `COc1ccc2c(c1)CCNC2Cc1ccc(OC)c(O)c1` (configuration not stated) was tested. Which inhibition did it give?
Answer: Its inhibition is 22%.

Question: Which inhibition does the source give for `CCN1C(=O)c2cccc3c(S(=O)(=O)Nc4ccccc4O)ccc1c23` here?
Answer: The inhibition was -28.9%.

Question: With `COc1ccc(/C=N/NC(=O)c2cc(-c3cccc(C)c3)nc3ccccc23)cc1O` as the compound, how does the inhibition read?
Answer: Its inhibition is 12.4%.

Question: How did the inhibition turn out when `COc1cccc(CNC(C)C(=O)Nc2ccc(S(=O)(=O)N3CCCC3)cc2)c1` (configuration not stated) was run?
Answer: The inhibition was -0.631%.

Question: With `COc1cc(OC)cc(-c2cc3ccc(F)cc3cn2)c1` as the compound, how does the inhibition read?
Answer: Its inhibition is 0.168%.

Question: Which inhibition does the source give for `CCN(C(=O)CSc1ncnc2sccc12)c1c(N)n(Cc2ccccc2)c(=O)[nH]c1=O` here?
Answer: Its inhibition is -0.954%.

Question: Which inhibition does the source give for `NC(=O)c1ccccc1NC(=O)c1ccccc1F` here?
Answer: The inhibition was 0.399%.

Question: Which inhibition does the source give for `COc1ccc(C(=O)/C=C/c2ccc(-c3ccccc3)cc2)cc1CSCC(=O)O` here?
Answer: The inhibition was 99.2% (active).

Question: Which inhibition does the source give for `CC1CCCCC12NC(=O)N(CC(=O)Nc1ccc(S(=O)(=O)Nc3ncccn3)cc1)C2=O` (configuration not stated) here?
Answer: Its inhibition is 91.2% (active).

Question: With `COc1cc(Cl)c(C)cc1NC(=O)CSc1nnc(-c2cccnc2)n1Cc1ccco1` as the compound, how does the inhibition read?
Answer: The inhibition was 20.1%.

Question: Which inhibition does the source give for `CCc1nnc(NS(=O)(=O)c2ccc(NS(=O)(=O)c3ccccc3)cc2)s1` here?
Answer: Its inhibition is 35.6%.

Question: For `C=CC[C@@H](CC(=O)N[C@H](CO)Cc1ccccc1)C(=O)N[C@H](C)COC(=O)[C@@H](CC=C)Cc1ccc(F)cc1`, which inhibition is on record?
Answer: Its inhibition is 2.31%.

Question: How did the inhibition turn out when `Cc1ccc(NC(=O)CSc2nc(=O)n(CCN(C)C)c3c2CCCC3)c(C)c1` was run?
Answer: The inhibition was 5.62%.

Question: `COCCn1c(SCC(=O)Nc2ccccc2F)nc2c(c1=O)SCC2` was tested. Which inhibition did it give?
Answer: Its inhibition is 23.5%.

Question: `CCOc1ccc(C(C)=O)cc1COC(=O)CN1C(=O)NC2(CCCC2)C1=O` was tested. Which inhibition did it give?
Answer: Its inhibition is -0.483%.

Question: For `O=C(CC1SC(N2CCOCC2)=NC1=O)Nc1ccccc1F` (configuration not stated), which inhibition is on record?
Answer: Its inhibition is -2.71%.

Question: `CN(CC(=O)NC1CCCC1)S(=O)(=O)c1cnc[nH]1` was tested. Which inhibition did it give?
Answer: The inhibition was -4.3%.

Question: Which inhibition does the source give for `Cc1cc(C)c(-c2csc(NC(=O)CCCc3nc4ccccc4c(=O)[nH]3)n2)c(C)c1` here?
Answer: The inhibition was -7.67%.

Question: `COc1ccc(-c2csc(Nc3ccc(O)cc3)n2)cc1` was tested. Which inhibition did it give?
Answer: The inhibition was 74.3%.

Question: How did the inhibition turn out when `Brc1ccc(CSc2ccc(-c3ccco3)nn2)cc1` was run?
Answer: The inhibition was 98.2% (active).

Question: How did the inhibition turn out when `O=c1cc(O)nc(SCc2ccccc2Cl)[nH]1` was run?
Answer: Its inhibition is 100% (active).

Question: `O=C(/C=C/c1ccc(F)cc1)NC(=S)NNC(=O)c1cccnc1` was tested. Which inhibition did it give?
Answer: Its inhibition is 91.2% (active).

Question: How did the inhibition turn out when `CC1CCCN(C(=O)c2cc(-c3ccco3)nc3ccccc23)C1` (configuration not stated) was run?
Answer: Its inhibition is 6.96%.

Question: With `CC(=O)c1ccc(-c2nnc(CCC(=O)N(C)Cc3cnc4ccccn34)o2)s1` as the compound, how does the inhibition read?
Answer: The inhibition was 96.1% (active).

Question: How did the inhibition turn out when `S=C(NCCc1ccccc1)Nc1ccccc1` was run?
Answer: The inhibition was 12.6%.

Question: With `COc1ccc(F)cc1S(=O)(=O)NCC(c1ccc2c(c1)OCO2)N1CCN(C)CC1` (configuration not stated) as the compound, how does the inhibition read?
Answer: The inhibition was -4.58%.

Question: With `C[C@H](CO)N1C[C@H](C)[C@@H](CN(C)C(=O)NC2CCCCC2)Oc2ccc(NC(=O)c3ccncc3)cc2C1=O` as the compound, how does the inhibition read?
Answer: Its inhibition is -4.41%.

Question: Which inhibition does the source give for `COc1ccc(C2(O)C(=O)Nc3ccccc32)cc1` (configuration not stated) here?
Answer: The inhibition was -1.7%.

Question: With `COc1cc(/C=C2\Oc3ccc(C#Cc4ccc(O)cc4)cc3C2=O)cc(OC)c1` as the compound, how does the inhibition read?
Answer: The inhibition was 4.14%.

Question: `O=C(CSc1nc2ccccc2s1)Nc1ccc(C(=O)O)cc1` was tested. Which inhibition did it give?
Answer: Its inhibition is -1.73%.
